Source: the supplement of paper PMC10849652
Targets with a hit are over-represented here; the source holds about 7,900 in all. About 0.6% of all pairs of compound and target were hits.

These targets were tested with C1=CC2=C(C=CC(=C2)/C=C\3/C(=O)NC(=NCC4=CC=CS4)S3)N=C1 (assay: log2 fold change, soluble protein after heating vs DMSO (PISA); higher = thermal stabilisation; K562 cells, 10 uM, 30 min; active = over 0.2 and 3.5 SD of the protein, either way, in both replicates (recomputed)).
How it was run: (§1)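 Soluble protein was defined as the supernatant after 21,000xg for 90 min. It came from K562 cells at 2×10^6 cells/mL given 10 μM compound for 30 min, heated in aliquots for 3 min across 48°C-58°C, pooled, and extracted in PBS with 0.5% NP-40 at 4°C, and was quantified by TMTpro 16plex LC-MS/MS with equalised channel sums. Thermal stability against control samples, from duplicates, is reported as log2 fold change.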

Sequence of UniProt Q9UL33 (Q9UL33 whole entry, looked up): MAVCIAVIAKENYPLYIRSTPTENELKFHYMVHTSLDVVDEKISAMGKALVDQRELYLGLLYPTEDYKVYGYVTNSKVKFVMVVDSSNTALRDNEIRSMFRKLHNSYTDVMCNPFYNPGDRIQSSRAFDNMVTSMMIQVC
Sequence of UniProt Q9Y6I4 (Q9Y6I4 whole entry, looked up): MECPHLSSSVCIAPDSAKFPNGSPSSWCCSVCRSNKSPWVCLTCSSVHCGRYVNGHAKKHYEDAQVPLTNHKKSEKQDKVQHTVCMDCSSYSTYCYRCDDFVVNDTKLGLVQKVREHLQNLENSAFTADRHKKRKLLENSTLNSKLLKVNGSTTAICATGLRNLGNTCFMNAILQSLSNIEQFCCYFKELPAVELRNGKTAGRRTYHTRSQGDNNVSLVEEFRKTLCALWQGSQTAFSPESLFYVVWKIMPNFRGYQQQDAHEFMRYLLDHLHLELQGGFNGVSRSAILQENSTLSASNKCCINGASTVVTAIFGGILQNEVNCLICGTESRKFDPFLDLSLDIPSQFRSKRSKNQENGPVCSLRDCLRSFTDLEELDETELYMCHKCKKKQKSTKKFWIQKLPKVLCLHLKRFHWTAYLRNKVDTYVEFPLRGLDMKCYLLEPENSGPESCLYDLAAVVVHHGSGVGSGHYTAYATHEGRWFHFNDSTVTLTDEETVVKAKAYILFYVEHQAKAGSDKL
Sequence of UniProt Q5VIR6 (Q5VIR6 whole entry, looked up): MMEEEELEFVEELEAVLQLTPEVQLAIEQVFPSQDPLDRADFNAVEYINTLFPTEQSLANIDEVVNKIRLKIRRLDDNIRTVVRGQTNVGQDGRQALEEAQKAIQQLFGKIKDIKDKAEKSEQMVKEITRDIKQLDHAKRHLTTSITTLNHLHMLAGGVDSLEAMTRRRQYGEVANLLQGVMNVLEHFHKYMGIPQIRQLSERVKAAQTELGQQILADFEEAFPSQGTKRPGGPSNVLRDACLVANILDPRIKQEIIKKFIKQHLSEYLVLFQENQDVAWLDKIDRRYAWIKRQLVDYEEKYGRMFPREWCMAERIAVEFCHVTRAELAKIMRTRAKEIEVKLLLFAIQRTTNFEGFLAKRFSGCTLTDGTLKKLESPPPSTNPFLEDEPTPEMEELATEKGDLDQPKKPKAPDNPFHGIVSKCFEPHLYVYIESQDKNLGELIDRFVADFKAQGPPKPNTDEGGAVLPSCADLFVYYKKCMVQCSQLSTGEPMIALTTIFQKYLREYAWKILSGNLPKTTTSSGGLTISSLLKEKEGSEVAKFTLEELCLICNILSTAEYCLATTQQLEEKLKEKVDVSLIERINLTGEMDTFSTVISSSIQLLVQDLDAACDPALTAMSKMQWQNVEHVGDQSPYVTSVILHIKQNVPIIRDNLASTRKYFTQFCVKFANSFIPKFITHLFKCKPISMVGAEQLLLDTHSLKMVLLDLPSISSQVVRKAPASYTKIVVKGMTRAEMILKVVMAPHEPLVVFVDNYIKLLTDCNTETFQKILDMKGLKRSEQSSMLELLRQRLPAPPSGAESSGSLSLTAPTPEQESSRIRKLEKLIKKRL
Sequence of UniProt P26368 (P26368 whole entry, looked up): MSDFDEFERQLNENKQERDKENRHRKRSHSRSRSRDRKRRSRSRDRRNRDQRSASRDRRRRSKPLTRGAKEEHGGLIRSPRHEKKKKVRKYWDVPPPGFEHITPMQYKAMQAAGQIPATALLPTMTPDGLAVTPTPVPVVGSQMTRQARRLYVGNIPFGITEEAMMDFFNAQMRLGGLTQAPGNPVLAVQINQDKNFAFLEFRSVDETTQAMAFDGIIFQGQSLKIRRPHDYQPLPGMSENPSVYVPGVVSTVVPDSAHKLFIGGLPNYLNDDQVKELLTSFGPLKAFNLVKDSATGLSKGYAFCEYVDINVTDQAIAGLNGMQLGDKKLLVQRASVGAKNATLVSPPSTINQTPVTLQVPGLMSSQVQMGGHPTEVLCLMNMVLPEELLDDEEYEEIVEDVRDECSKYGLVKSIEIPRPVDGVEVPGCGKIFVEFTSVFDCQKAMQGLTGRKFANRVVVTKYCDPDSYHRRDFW
Sequence of UniProt O43396 (O43396 whole entry, looked up): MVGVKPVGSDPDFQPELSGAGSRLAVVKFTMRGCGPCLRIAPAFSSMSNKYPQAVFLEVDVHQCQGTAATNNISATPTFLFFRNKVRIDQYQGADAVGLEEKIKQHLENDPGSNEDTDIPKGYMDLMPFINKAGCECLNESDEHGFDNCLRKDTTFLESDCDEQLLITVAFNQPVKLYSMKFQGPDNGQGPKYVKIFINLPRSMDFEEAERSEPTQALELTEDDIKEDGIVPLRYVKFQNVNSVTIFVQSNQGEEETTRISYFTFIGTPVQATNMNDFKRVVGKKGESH
Sequence of UniProt Q9Y5K5 (Q9Y5K5 whole entry, looked up): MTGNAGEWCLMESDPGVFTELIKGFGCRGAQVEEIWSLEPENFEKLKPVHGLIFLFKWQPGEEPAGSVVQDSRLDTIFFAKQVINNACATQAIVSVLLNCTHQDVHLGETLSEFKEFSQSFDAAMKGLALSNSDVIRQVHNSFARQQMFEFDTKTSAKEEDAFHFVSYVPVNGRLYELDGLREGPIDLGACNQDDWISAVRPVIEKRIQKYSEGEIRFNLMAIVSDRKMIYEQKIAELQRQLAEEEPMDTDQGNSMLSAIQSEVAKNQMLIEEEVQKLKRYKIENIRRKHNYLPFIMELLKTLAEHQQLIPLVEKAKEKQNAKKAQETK
Sequence of UniProt O95801 (O95801 whole entry, looked up): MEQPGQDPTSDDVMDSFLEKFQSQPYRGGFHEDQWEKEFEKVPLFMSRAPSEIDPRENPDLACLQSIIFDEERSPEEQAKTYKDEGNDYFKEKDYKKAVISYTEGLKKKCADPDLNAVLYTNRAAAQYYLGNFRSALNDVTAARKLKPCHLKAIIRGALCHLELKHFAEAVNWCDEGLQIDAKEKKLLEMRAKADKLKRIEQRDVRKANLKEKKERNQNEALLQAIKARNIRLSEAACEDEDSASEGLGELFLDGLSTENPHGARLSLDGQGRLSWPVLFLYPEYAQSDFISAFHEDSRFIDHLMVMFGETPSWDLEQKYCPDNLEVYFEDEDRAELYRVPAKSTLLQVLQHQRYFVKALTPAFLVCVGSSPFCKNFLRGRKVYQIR
Sequence of UniProt Q99816 (Q99816 whole entry, looked up): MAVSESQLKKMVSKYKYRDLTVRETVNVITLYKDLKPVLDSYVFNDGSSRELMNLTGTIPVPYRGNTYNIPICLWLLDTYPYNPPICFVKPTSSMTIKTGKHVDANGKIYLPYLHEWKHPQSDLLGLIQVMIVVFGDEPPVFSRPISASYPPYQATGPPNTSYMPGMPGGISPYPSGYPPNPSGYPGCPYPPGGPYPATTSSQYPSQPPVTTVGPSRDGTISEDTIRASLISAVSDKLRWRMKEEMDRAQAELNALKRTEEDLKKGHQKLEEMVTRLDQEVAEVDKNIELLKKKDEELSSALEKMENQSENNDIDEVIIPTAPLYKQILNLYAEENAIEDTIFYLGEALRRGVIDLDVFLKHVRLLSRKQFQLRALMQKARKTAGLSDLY
Sequence of UniProt A5PLN9 (A5PLN9 whole entry, looked up): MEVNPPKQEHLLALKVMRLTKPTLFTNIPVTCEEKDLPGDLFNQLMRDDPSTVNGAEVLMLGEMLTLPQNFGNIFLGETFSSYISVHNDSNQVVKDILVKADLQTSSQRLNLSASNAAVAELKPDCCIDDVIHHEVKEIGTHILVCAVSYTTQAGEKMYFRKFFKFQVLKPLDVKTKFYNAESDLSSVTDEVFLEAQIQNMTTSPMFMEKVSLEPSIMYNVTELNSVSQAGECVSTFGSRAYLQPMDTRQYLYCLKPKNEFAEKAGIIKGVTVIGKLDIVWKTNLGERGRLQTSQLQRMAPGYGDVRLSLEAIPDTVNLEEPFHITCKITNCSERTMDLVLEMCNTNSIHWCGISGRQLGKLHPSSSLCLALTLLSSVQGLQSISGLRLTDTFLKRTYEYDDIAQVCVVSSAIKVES
Sequence of UniProt Q86UV5 (Q86UV5 whole entry, looked up): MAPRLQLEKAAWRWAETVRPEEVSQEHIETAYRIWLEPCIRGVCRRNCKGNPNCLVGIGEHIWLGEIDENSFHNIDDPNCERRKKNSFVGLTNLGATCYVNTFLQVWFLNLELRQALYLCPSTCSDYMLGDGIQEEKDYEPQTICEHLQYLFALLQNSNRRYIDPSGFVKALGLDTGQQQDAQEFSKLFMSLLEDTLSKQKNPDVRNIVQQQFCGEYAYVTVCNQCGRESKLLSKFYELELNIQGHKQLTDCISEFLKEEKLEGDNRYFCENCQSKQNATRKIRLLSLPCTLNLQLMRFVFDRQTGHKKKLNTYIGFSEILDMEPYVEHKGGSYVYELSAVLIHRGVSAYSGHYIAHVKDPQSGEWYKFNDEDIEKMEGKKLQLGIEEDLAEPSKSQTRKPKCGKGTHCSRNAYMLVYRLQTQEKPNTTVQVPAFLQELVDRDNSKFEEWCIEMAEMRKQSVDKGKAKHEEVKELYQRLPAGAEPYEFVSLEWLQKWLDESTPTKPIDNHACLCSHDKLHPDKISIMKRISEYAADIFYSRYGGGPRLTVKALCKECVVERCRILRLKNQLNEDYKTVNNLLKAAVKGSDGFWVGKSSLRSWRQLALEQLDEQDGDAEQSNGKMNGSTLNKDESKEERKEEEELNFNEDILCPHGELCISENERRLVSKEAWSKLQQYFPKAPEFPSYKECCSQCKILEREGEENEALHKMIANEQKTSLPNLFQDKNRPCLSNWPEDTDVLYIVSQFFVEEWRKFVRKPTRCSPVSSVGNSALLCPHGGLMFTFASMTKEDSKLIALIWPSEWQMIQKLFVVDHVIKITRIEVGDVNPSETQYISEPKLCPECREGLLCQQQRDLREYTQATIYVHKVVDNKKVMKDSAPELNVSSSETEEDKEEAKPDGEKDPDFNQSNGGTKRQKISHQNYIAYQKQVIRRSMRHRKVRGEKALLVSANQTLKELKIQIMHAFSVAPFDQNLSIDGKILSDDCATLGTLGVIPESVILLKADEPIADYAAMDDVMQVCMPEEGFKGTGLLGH
Sequence of UniProt Q15388 (Q15388 whole entry, looked up): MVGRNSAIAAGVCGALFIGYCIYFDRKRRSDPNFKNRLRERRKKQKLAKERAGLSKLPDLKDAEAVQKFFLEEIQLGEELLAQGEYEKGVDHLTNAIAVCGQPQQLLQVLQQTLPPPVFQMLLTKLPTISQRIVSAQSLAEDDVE

Row | Target | log2 fold change
1 | WDR61 (UniProt Q9GZS3) | 0.057 (inactive)
2 | USP3 (UniProt Q9Y6I4) | -0.062 (inactive)
3 | TOMM20 (UniProt Q15388) | 0.012 (inactive)
4 | TNPO2 (UniProt O14787) | 0.077 (inactive)
5 | VPS11 (UniProt Q9H270) | 0.058 (inactive)
6 | TMEM87B (UniProt Q96K49) | 0.003 (inactive)
7 | TRIP10 isoform 2 (UniProt Q15642) | -0.069 (inactive)
8 | TTI1 (UniProt O43156) | 0.057 (inactive)
9 | UFD1 isoform 1 (UniProt Q92890) | 0.012 (inactive)
10 | TRAPPC13 isoform 5 (UniProt A5PLN9) | 0.084 (inactive)
11 | VTI1A (UniProt Q96AJ9) | 0.015 (inactive)
12 | VPS52 (UniProt Q8N1B4) | 0.032 (inactive)
13 | TTC4 (UniProt O95801) | 0.061 (inactive)
14 | TMTC3 (UniProt Q6ZXV5) | 0.042 (inactive)
15 | XPO5 (UniProt Q9HAV4) | 0.011 (inactive)
16 | UTP3 (UniProt Q9NQZ2) | -0.068 (inactive)
17 | U2AF2 (UniProt P26368) | -0.045 (inactive)
18 | TRAPPC2L (UniProt Q9UL33) | -0.047 (inactive)

Row | Target | log2 fold change
19 | USP14 (UniProt P54578) | -0.04 (inactive)
20 | USP48 isoform 8 (UniProt Q86UV5) | 0.028 (inactive)
21 | WDCP (UniProt Q9H6R7) | -0.015 (inactive)
22 | TMEM223 (UniProt A0PJW6) | -0.009 (inactive)
23 | TSC2 (UniProt P49815) | -0.025 (inactive)
24 | TRAPPC8 (UniProt Q9Y2L5) | 0.094 (inactive)
25 | VPS53 isoform 4 (UniProt Q5VIR6) | 0.107 (inactive)
26 | USO1 isoform 2 (UniProt O60763) | -0.049 (inactive)
27 | UCHL5 (UniProt Q9Y5K5) | 0.036 (inactive)
28 | TMEM268 isoform 3 (UniProt Q5VZI3) | 0.024 (inactive)
29 | UBE4A isoform 2 (UniProt Q14139) | 0.012 (inactive)
30 | TRABD (UniProt Q9H4I3) | 0.032 (inactive)
31 | TSG101 (UniProt Q99816) | 0.046 (inactive)
32 | TMEM189-UBE2V1 (UniProt I3L0A0) | 0.055 (inactive)
33 | WDR41 (UniProt Q9HAD4) | -0.016 (inactive)
34 | TXNL1 (UniProt O43396) | -0.011 (inactive)
35 | UGDH (UniProt O60701) | 0.046 (inactive)
36 | TTC38 (UniProt Q5R3I4) | 0.021 (inactive)

Each target was assayed with C1=CC2=NC=CN=C2C=C1/C=C/3\C(=O)NC(=O)S3 in the same assay as above.
How it was run: as §1

Row | Target | log2 fold change
37 | WDR61 (UniProt Q9GZS3) | -0.016 (inactive)
38 | USP3 (UniProt Q9Y6I4) | 0.014 (inactive)
39 | TOMM20 (UniProt Q15388) | 0.018 (inactive)
40 | TNPO2 (UniProt O14787) | 0.017 (inactive)
41 | VPS11 (UniProt Q9H270) | 0.068 (inactive)
42 | TMEM87B (UniProt Q96K49) | 0.055 (inactive)
43 | TRIP10 isoform 2 (UniProt Q15642) | 0.055 (inactive)
44 | TTI1 (UniProt O43156) | 0.028 (inactive)
45 | UFD1 isoform 1 (UniProt Q92890) | 0.015 (inactive)
46 | TRAPPC13 isoform 5 (UniProt A5PLN9) | 0.021 (inactive)
47 | VTI1A (UniProt Q96AJ9) | 0.087 (inactive)
48 | VPS52 (UniProt Q8N1B4) | 0.031 (inactive)
49 | TTC4 (UniProt O95801) | -0.007 (inactive)
50 | TMTC3 (UniProt Q6ZXV5) | 0.002 (inactive)
51 | XPO5 (UniProt Q9HAV4) | 0.016 (inactive)
52 | UTP3 (UniProt Q9NQZ2) | 0 (inactive)
53 | U2AF2 (UniProt P26368) | -0.004 (inactive)
54 | TRAPPC2L (UniProt Q9UL33) | 0.001 (inactive)

Row | Target | log2 fold change
55 | USP14 (UniProt P54578) | 0 (inactive)
56 | USP48 isoform 8 (UniProt Q86UV5) | -0.013 (inactive)
57 | WDCP (UniProt Q9H6R7) | 0.134 (inactive)
58 | TMEM223 (UniProt A0PJW6) | 0.013 (inactive)
59 | TSC2 (UniProt P49815) | -0.135 (inactive)
60 | TRAPPC8 (UniProt Q9Y2L5) | -0.007 (inactive)
61 | VPS53 isoform 4 (UniProt Q5VIR6) | 0.048 (inactive)
62 | USO1 isoform 2 (UniProt O60763) | 0.059 (inactive)
63 | UCHL5 (UniProt Q9Y5K5) | 0.008 (inactive)
64 | TMEM268 isoform 3 (UniProt Q5VZI3) | -0.138 (inactive)
65 | UBE4A isoform 2 (UniProt Q14139) | 0.083 (inactive)
66 | TRABD (UniProt Q9H4I3) | -0.049 (inactive)
67 | TSG101 (UniProt Q99816) | 0.004 (inactive)
68 | TMEM189-UBE2V1 (UniProt I3L0A0) | -0.047 (inactive)
69 | WDR41 (UniProt Q9HAD4) | 0.019 (inactive)
70 | TXNL1 (UniProt O43396) | -0.018 (inactive)
71 | UGDH (UniProt O60701) | -0.174 (inactive)
72 | TTC38 (UniProt Q5R3I4) | -0.002 (inactive)
